Experimental data published in PubChem BioAssay (NCATS).
Results filed as inconclusive are left out. Active and inactive are the calls of the source. Unless noted, calls follow the shape of the dose curve; as a rule, active = well fitted curve in either direction with a large enough effect (not every such curve was filed as active); inconclusive = small, poorly fitted or top-dose-only effect, or another doubt; inactive = flat fitted curve, though single readings scatter.

Tests used:
[1] = molecular target: Lysosomal acid glucosylceramidase (Homo sapiens) (UniProt P04062); experiment: Glucocerebrosidase-p2 (AID 348; in the data active = potency below about 10 µM; also: potency is read from the fitted curve at half-maximal effect); settings: purified GBA, blue fluorogenic substrate, 40 min
Sequence of Lysosomal acid glucosylceramidase (Homo sapiens) (P04062 whole entry, looked up): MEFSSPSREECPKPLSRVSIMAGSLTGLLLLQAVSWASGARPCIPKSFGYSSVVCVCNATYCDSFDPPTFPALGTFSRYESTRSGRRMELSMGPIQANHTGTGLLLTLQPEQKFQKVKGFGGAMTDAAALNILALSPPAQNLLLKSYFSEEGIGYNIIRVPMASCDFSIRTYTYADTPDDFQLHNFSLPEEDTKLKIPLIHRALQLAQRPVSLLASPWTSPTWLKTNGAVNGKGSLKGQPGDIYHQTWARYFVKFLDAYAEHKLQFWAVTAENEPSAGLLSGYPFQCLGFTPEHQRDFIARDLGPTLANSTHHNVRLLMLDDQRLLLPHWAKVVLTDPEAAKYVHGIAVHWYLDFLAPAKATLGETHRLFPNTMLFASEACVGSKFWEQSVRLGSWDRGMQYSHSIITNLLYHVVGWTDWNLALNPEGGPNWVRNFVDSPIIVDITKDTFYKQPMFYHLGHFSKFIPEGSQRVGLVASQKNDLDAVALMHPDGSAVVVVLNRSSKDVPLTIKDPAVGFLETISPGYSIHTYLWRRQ
Method in brief: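 Compounds titrated from 0.6 nM upwards against 0.2 nM enzyme in pH 5.9 citric acid/KH2PO4, taurocholate, tween-20; blue fluorogenic substrate 80 uM, 40 min room temperature, stopped and read Ex 365/Em 440 for AC50.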

[2] = AP1 Signaling Pathway (AID 357); settings: ME-180 AP-1-bla reporter, EGF-induced, beta-lactamase ratio, 5 h; at 7.69 µM (top of the series) unless noted;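 also: ME-180 reporter cells stimulated with EGF at its EC50 level; % is scaled to controls: 0 for no effect and ±100 for the full control effect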
Method in brief: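 In this screen, ME-180 cells in Opti-MEM with 0.5% dialyzed FBS received EC50 EGF and compound titrations for 5 h. AP-1 reporter beta-lactamase was detected via CCF4 ratio, giving AC50 for positive and negative modulators.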

[3] = molecular target: Cytochrome P450 1A2 (Homo sapiens) (UniProt P05177); experiment: p450-cyp1a2 (AID 410; calls by dose curve; also: potency is read from the fitted curve at half-maximal effect;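 as to activity change, negative = inhibition: -100% = full effect of reference inhibitor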); settings: recombinant CYP1A2, luciferin-ME demethylation, luminescence; series mostly up to 11.4 µM
Sequence of Cytochrome P450 1A2 (Homo sapiens) (P05177 whole entry, looked up): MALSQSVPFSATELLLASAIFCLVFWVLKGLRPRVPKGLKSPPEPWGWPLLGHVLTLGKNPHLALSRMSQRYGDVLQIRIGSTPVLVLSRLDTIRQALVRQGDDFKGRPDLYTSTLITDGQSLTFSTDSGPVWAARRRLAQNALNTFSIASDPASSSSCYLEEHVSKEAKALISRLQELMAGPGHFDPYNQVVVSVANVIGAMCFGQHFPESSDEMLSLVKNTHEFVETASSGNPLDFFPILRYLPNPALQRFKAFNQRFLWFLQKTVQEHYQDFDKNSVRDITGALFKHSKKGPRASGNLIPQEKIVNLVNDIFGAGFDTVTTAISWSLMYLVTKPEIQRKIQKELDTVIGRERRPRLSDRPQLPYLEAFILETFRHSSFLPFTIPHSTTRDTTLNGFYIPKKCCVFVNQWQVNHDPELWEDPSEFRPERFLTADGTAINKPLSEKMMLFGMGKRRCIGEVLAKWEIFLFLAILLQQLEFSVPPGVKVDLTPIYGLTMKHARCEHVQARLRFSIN
Method in brief: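 Human CYP1A2 (20nM) demethylated Luciferin-ME at its Km (100uM) in 100mM KPO4. After 10 min compound preincubation, NADPH regeneration ran the reaction 60 min at room temperature. Luciferin was read by luminescence, normalized to 57 uM furafylline.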

[4] = NFAT Signaling Pathway (AID 444); settings: Jurkat NFAT-bla M1, carbachol, beta-lactamase ratio, 5 h; at 7.69 µM (top of the series) unless noted;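 also: carbachol stimulus at about its EC50 of 1 µM final; % is scaled to controls: 0 for no effect and ±100 for the full control effect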
Method in brief: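 Jurkat cells carrying an NFAT-driven β-lactamase reporter and co-transfected muscarinic M1 receptor were treated with compound plus carbachol (1 uM final, an EC50 level) for 5 h at 37 °C. CCF4 loading followed for 1 h at RT; 460/530 nm ratio gave %activity.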

[5] = Stat Signaling Pathway (AID 446); settings: ME-180 SIE beta-lactamase reporter, IL-6 stimulated, 5 h; at 7.69 µM (top of the series) unless noted;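 also: ME-180 cervical cancer cells given 40 pM IL-6 alongside compound; SIE-controlled beta-lactamase reporter measured as 460/530 nm FRET emission ratio; % is scaled to controls: 0 for no effect and ±100 for the full control effect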
Method in brief: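 ME-180 cells carrying a SIE-driven beta-lactamase reporter are stimulated with 40 pM IL-6 for 5 h at 37C in the presence of compound. The 460/530 nm FRET substrate ratio is read after 2.5 h at RT. Data are normalised to 300 pM IL-6 and to 125 nM JAK inhibitor controls.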

[6] = molecular target: Glucocorticoid receptor (Homo sapiens) (UniProt P04150); experiment: GR-EFC Redistribution (AID 451; calls by dose curve; also: potency is read from the fitted curve at half-maximal effect); settings: CHO-K1 GR-EFC translocation, beta-gal luminescence, 2 h
Sequence of Glucocorticoid receptor (Homo sapiens) (P04150 whole entry, looked up, the tested form may be a part): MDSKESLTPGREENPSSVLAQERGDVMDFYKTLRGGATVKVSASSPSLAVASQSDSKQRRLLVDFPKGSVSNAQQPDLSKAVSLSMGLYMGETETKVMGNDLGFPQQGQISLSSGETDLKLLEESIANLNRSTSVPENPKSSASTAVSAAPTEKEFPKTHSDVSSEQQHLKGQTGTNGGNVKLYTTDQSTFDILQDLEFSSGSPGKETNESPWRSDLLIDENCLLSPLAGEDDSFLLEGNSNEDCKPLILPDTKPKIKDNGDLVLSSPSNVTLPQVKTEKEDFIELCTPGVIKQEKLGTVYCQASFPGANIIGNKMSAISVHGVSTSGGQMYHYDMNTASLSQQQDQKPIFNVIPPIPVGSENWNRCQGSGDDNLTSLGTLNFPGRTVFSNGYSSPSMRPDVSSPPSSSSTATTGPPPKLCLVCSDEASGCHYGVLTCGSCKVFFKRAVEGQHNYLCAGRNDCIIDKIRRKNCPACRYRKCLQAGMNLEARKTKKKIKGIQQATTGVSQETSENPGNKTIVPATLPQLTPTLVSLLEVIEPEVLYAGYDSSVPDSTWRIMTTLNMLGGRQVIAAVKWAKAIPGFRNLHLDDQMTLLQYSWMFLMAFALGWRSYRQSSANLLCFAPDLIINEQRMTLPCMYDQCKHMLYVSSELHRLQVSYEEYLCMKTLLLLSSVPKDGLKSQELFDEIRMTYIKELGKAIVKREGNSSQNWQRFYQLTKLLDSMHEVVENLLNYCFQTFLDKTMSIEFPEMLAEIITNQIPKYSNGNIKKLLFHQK
Method in brief: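 CHO-K1 cells stably expressing nuclear-localized β-gal enzyme acceptor and GR fused C-terminally to the enzyme donor fragment; ligand-driven nuclear translocation restores β-gal by complementation. Compounds titrated up to 46 uM final, 2 h at 37 °C; luminescence read.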

[7] = molecular target: Mitogen-activated protein kinase 10 (Mus musculus) (UniProt Q61831); experiment: JNK3 AlphaScreen Assay (AID 530); settings: JNK3 lysate, c-Jun phosphorylation; series mostly up to 11.4 µM;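 also: kinase came from lysate of stimulated human HepG2 cells; signal reports phosphorylation of biotinylated GST-cJun 1-79 at Ser73 with 10 µM ATP; % is scaled to controls: 0 for no effect and ±100 for the full control effect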
Method in brief: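 JNK3 came from HepG2 lysates pre-activated with IL-1beta and TNF-alpha and phosphorylated biotinylated GST-cJun (1-79) at 10 uM ATP, pH 7.6, room temperature. Compounds were titrated. AlphaScreen signal used anti-phospho-cJun (Ser73) antibody.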

[8] = molecular target: 3',5'-cyclic-AMP phosphodiesterase 4B (Homo sapiens) (UniProt Q07343); experiment: qHTS Assay for Inhibitors of PDE-IV (AID 607; active = well fitted activation curve with a large enough effect in the main read-out, with a control signal flat, not every such curve was filed as active; also: % of control where 0% means no effect); settings: HEK293 ACTOne CNG channel cells, membrane potential fluorescence; series mostly up to 22.9 µM
Sequence of 3',5'-cyclic-AMP phosphodiesterase 4B (Homo sapiens) (Q07343 whole entry, looked up): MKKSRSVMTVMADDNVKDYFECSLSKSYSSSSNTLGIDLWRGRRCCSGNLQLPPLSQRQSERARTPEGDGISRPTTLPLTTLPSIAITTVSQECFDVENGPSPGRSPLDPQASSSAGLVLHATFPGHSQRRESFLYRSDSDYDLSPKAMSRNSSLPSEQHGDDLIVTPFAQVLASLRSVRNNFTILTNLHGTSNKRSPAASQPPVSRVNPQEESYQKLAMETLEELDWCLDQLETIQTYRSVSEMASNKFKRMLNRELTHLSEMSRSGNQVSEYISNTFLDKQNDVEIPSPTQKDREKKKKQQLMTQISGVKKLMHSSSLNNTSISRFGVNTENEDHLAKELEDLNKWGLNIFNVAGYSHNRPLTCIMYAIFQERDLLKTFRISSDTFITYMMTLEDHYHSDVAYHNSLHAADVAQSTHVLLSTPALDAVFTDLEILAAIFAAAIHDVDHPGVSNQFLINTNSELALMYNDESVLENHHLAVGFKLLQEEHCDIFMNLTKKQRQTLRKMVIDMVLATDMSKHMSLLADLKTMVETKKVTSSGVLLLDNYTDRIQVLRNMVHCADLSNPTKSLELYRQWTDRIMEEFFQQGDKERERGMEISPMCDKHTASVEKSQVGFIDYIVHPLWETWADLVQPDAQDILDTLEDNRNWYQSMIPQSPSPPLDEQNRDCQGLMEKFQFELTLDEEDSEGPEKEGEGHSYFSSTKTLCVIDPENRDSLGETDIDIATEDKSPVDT
Method in brief: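 HEK293 ACTOne cells with CNG channel (1000/well), endogenous PDE4; membrane potential dye, compounds up to 22.9 uM final. Fluorescence Ex 535/Em 590; RO 20-1724 (100 uM final) as reference.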

[9] = molecular target: Cytochrome P450 3A4 (Homo sapiens) (UniProt P08684); experiment: qHTS Assay for Activators of Cytochrome P450 3A4 (AID 885; active = well fitted curve in the direction sought with a large enough effect; an effect the other way counts as inactive or inconclusive; also: nearly all actives have a fitted effect of over 65% in size); settings: recombinant CYP3A4, Luciferin-PPXE luminescence, 60 min; series mostly up to 11.4 µM
Sequence of Cytochrome P450 3A4 (Homo sapiens) (P08684 whole entry, looked up): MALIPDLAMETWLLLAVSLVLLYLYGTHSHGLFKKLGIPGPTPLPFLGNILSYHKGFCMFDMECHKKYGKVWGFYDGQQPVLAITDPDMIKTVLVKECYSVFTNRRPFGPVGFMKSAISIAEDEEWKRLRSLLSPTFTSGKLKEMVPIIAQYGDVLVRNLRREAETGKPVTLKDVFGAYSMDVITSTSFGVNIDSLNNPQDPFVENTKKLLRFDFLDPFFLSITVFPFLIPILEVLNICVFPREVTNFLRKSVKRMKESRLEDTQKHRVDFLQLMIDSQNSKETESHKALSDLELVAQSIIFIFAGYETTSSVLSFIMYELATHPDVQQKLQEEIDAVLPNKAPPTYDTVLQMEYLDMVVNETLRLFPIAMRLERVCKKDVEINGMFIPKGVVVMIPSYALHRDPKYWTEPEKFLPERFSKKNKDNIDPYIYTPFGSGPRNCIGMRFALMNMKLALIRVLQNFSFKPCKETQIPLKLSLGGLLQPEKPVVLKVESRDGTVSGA
Method in brief: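 Human CYP3A4 (20 nM) with Luciferin-PPXE at 25 uM (its KM) in 200 mM KPO4; 10 min compound preincubation, then NADPH regeneration and 60 min reaction at RT. Luciferin read by luminescence; normalized to 57 uM ketoconazole full inhibition.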

[10] = qHTS Assay for Identification of Small Molecule Agonists for Hypoxia Response Element Signaling Pathway (AID 914; active = well fitted activation curve with a large enough effect in the signal ratio, with a control signal flat, not every such curve was filed as active; the % refers to the signal ratio; also: % of control where 0% means no effect); settings: ME-180 (cervical carcinoma) HRE-bla reporter, beta-lactamase ratio, CoCl2, 17 h; activation: active compounds read high
Method in brief: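 HRE-bla ME-180 cells, overnight plating in Opti-MEM with 0.5% dialyzed FBS; cpd titration + EC50 CoCl2, 17 h, 37 degrees Celsius; CCF4 2.5 h RT; 460/530 nm ratio; AC50.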

[11] = molecular target: Glucocorticoid receptor (Homo sapiens) (UniProt P04150); experiment: GR-GFP Redistribution (AID 450;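 active = compounds whose dose series gives a full or clear partial fitted curve of increased nuclear translocation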; also: potency is read from the fitted curve at half-maximal effect); settings: U2OS GR-GFP nuclear translocation, laser cytometry, 2 h
[12] = molecular target: Cytochrome P450 2D6 (Homo sapiens) (UniProt P10635); experiment: qHTS Assay for Inhibitors and Substrates of Cytochrome P450 2D6 (AID 891; active = well fitted curve in the direction sought with a large enough effect; an effect the other way counts as inactive or inconclusive;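 also: luciferin methyl ether substrate demethylated by CYP2D6 with NADPH regeneration; % is scaled to controls: 0 for no effect and ±100 for the full control effect; nearly all actives have a fitted effect of over 60% in size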); settings: recombinant CYP2D6, luciferin-ME EGE luminescence; series mostly up to 11.4 µM
Sequence of Cytochrome P450 2D6 (Homo sapiens) (P10635 whole entry, looked up): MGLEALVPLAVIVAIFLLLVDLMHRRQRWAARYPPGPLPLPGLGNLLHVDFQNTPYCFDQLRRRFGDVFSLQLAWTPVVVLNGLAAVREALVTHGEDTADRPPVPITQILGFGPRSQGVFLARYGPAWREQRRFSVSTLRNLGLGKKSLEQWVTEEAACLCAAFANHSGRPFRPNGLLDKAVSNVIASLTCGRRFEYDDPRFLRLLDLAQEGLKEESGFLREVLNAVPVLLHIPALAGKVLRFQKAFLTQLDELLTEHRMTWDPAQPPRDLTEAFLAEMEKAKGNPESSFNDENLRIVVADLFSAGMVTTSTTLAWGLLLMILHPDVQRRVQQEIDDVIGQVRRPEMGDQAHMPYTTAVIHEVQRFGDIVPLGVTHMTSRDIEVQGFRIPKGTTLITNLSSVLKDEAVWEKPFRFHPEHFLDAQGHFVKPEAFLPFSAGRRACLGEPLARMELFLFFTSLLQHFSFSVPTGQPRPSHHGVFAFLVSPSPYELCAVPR
Method in brief: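 Human CYP2D6 (5 nM) with 30 uM Luciferin-ME EGE (at Km) in 100 mM KPO4, compound preincubated 10 min, then NADPH regeneration system for 60 min at room temperature. Luciferin read by luminescence; normalized to 1.43 uM quinidine.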

[13] = molecular target: Cytochrome P450 2C19 (Homo sapiens) (UniProt P33261); experiment: qHTS Assay for Inhibitors and Substrates of Cytochrome P450 2C19 (AID 899; active = well fitted curve in the direction sought with a large enough effect; an effect the other way counts as inactive or inconclusive; also: nearly all actives have a fitted effect of over 60% in size; also: potency is read from the fitted curve at half-maximal effect); settings: recombinant CYP2C19, luciferin-H EGE luminescence; series mostly up to 11.4 µM
Sequence of Cytochrome P450 2C19 (Homo sapiens) (P33261 whole entry, looked up): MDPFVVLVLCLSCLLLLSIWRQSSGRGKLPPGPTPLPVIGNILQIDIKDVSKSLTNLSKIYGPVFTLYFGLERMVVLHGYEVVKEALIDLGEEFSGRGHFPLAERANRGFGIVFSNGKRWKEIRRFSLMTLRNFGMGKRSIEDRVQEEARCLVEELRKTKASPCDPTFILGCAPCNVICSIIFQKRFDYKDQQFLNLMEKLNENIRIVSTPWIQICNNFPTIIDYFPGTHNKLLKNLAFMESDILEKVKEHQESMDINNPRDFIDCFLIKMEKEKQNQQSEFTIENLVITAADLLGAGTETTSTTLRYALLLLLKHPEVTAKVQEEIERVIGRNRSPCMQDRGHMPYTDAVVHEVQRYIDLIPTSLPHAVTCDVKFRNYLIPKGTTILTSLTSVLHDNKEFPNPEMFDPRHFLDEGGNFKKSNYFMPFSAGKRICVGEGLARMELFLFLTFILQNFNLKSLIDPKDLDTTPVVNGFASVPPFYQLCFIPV
Method in brief: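 Human CYP2C19 (5nM) with Luciferin-H EGE at 10uM (its KM) in 50mM KPO4 was preincubated with compound for 10 min at 37C. NADPH regeneration started a 60 min 37C reaction. Luciferin was read by luminescence, normalized to 57uM ketoconazole.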

COc1nc(N)nc2c1ncn2[C@@H]1C[C@H](O)[C@@H](CO)O1
inactive: Potency [1] > 11.4 µM | activity change, negative = inhibition [2] 5.07% | Potency [3] | activity change, negative = inhibition [4] 4.99% | activity, negative = inhibition [5] 11.5% | Potency [6] > 9.22 µM | Potency [7] | Potency [8]

CO[C@@H]1/C=C\O[C@]2(C)Oc3c(C)c(O)c4c(O)c(cc(O)c4c3C2=O)NC(=O)/C(C)=C\C=C/[C@H](C)[C@@H](O)[C@H](C)[C@H](O)[C@H](C)[C@H](OC(C)=O)[C@@H]1C
inactive: Potency [1] > 11.4 µM | activity change, negative = inhibition [2] 1.83% | Potency [3] | activity change, negative = inhibition [4] -26.6% | activity, negative = inhibition [5] -1.99% | Potency [7] | Potency [8] | Potency [9]

COc1ccc(C(=O)N2CCC3(CCCN(C(=O)Nc4cccc(F)c4)C3)CC2)cc1
inactive: Potency [1] > 11.4 µM | activity change, negative = inhibition [2] -10.3% | activity change, negative = inhibition [4] 5.86% | activity, negative = inhibition [5] -13.8% | Potency [6] > 46 µM | Potency [7] | Potency [9] | activation [10] -19.5%
active: Potency [3] 20 µM

CCOc1ccccc1Nc1ccc(N)cc1S(=O)(=O)O
inactive: Potency [1] > 11.4 µM | activity change, negative = inhibition [2] 6.02% | activity change, negative = inhibition [3] -12.6% [at 2.29 µM] | activity change, negative = inhibition [4] -5.87% | activity, negative = inhibition [5] -1.52% | Potency [6] > 9.22 µM | Potency [7] | Potency [8]

O=S(=O)(c1ccccc1)N1CCC[C@@]2(CCN(Cc3ccccc3)C2)C1
active: Potency [3] 20 µM
inactive: Potency [1] > 11.4 µM | activity change, negative = inhibition [2] 6.44% | activity change, negative = inhibition [4] -28.9% | activity, negative = inhibition [5] -5.04% | Potency [6] > 46 µM | Potency [7] | Potency [8] | Potency [9]

CC(=O)N[C@@H]1CONC1=O
inactive: Potency [1] > 11.4 µM | activity change, negative = inhibition [2] 10.9% | Potency [3] | activity change, negative = inhibition [4] 5.02% | Potency [11] > 46 µM | Potency [6] > 9.22 µM | Potency [7] | Potency [8]

Cc1c(Cl)c(S(N)(=O)=O)cc(S(N)(=O)=O)c1NC(=O)c1ccc(Cl)cc1
inactive: Potency [1] > 11.4 µM | activity change, negative = inhibition [2] -4.6% | Potency [3] | activity change, negative = inhibition [4] 5.51% | activity, negative = inhibition [5] 5.58% | Potency [6] > 9.22 µM | Potency [7] | Potency [8] | Potency [12] | Potency [13]

Nc1nc(SCc2ccccc2)c2ncn(Cc3ccccc3)c2n1
active: Potency [3] 0.251 µM | Potency [13] 2.51 µM
inactive: Potency [1] > 11.4 µM | activity change, negative = inhibition [2] -24.3% | activity change, negative = inhibition [4] 9.29% | activity, negative = inhibition [5] -3.2% | Potency [6] > 9.22 µM | Potency [7] | Potency [8] | Potency [9]

N[C@@H](CSCc1ccccc1)C(=O)O
inactive: Potency [1] > 11.4 µM | activity change, negative = inhibition [2] 14.5% | Potency [3] | activity change, negative = inhibition [4] 3.49% | activity, negative = inhibition [5] -2.8% | Potency [6] > 9.22 µM | Potency [7] | Potency [8]

COc1cc(-c2[o+]c3cc(O)cc(O)c3cc2O)cc(O)c1O
inactive: Potency [1] > 11.4 µM | activity change, negative = inhibition [2] 19.4% | activity change, negative = inhibition [3] -19.9% [at 2.29 µM] | activity change, negative = inhibition [4] 20.3% | activity, negative = inhibition [5] 0.423% | Potency [7] | Potency [8]

NS(=O)(=O)c1ccc(NC2(C(=O)O)CCCC2)cc1
active: Potency [3] 0.794 µM
inactive: Potency [1] > 11.4 µM | activity change, negative = inhibition [2] -4.84% | activity change, negative = inhibition [4] 2.12% | activity, negative = inhibition [5] 11.8% | Potency [6] > 9.22 µM | Potency [7] | Potency [8]

O=S(=O)(O)c1ccc(O)c2ncccc12.O=S(=O)(O)c1ccc(O)c2ncccc12.[Zn]
active: Potency [3] 0.631 µM
inactive: Potency [1] > 11.4 µM | activity change, negative = inhibition [2] 6.49% | activity change, negative = inhibition [4] -15.3% | Potency [11] > 46 µM | Potency [6] > 9.22 µM | Potency [7] | Potency [8]

O=C(O)[C@@H](c1ccccc1)[C@@H](C(=O)O)c1ccccc1
inactive: Potency [1] > 11.4 µM | activity change, negative = inhibition [2] 3.89% | activity change, negative = inhibition [3] -12% [at 2.29 µM] | activity change, negative = inhibition [4] 6.48% | activity, negative = inhibition [5] -0.514% | Potency [6] > 9.22 µM | Potency [7] | Potency [12]

NC(N)=NC(N)=Nc1ccc(S(N)(=O)=O)cc1
inactive: Potency [1] > 11.4 µM | activity change, negative = inhibition [2] 3.63% | Potency [3] | activity change, negative = inhibition [4] 3.86% | Potency [11] > 46 µM | Potency [6] > 9.22 µM | Potency [7] | Potency [8]

O=C(O)CSc1ccn(Cc2ccccc2)c1
inactive: Potency [1] > 11.4 µM | activity change, negative = inhibition [2] -4.91% | Potency [3] | activity change, negative = inhibition [4] 1.69% | Potency [11] > 46 µM | Potency [6] > 9.22 µM | Potency [7] | Potency [8] | Potency [13]
